# Test results from PubChem BioAssay (NCI).
# The panel holds about 83,000 compounds, 20% with a hit somewhere; the sample as a whole holds those more often.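 Single-dose data. Exposure time 48 hours. Values below 10 considered active.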 A number with no mark means an inactive call. Activity calls are given as the source filed them.
# How the values were obtained:
# Assay in all cases: NCI-60 one-dose screen, 48 h (100 = growth as untreated, 0 = no growth, -100 = all killed)
# Conditions in all cases: 10 µM unless noted
# DU-145 prostate = test system: DU-145 prostate
# K-562 leukemia = test system: K-562 leukemia
# MALME-3M melanoma = test system: MALME-3M melanoma
# MDA-MB-231 breast = test system: MDA-MB-231 breast
# RXF 393 renal = test system: RXF 393 renal
# SF-268 CNS = test system: SF-268 CNS
# SF-295 CNS = test system: SF-295 CNS
# SF-539 CNS = test system: SF-539 CNS
# UACC-257 melanoma = test system: UACC-257 melanoma
# M14 melanoma = test system: M14 melanoma
Structure (SMILES),growth (DU-145 prostate),growth (K-562 leukemia),growth (MALME-3M melanoma),growth (MDA-MB-231 breast),growth (RXF 393 renal),growth (SF-268 CNS),growth (SF-295 CNS),growth (SF-539 CNS),growth (UACC-257 melanoma),growth (M14 melanoma)
NS(=O)(=O)c1ccc(C(=O)NN2C(=O)c3ccccc3C2=O)cc1,105%,101%,109%,109%,120%,92.8%,98.7%,113%,110%,104%
CCCN(CCSSCCNc1nc(N(C)O)nc(N(C)O)n1)c1nc(N(C)O)nc(N(C)O)n1,54.4%,157%,62.1%,66.6%,72.9%,42.1%,48.7%,62.8%,-2.3% (active),84.4%
Cc1oc(-c2ccc(Cl)cc2)nc1C1=NN(C(=O)c2ccncc2)C(c2ccccc2)C1 (stereo not given),101%,85.9%,101%,76.7%,82.3%,89.2%,89.4%,95.6%,103%,99.2%
CCOC(=O)c1nnn(Cc2cc(=O)oc3ccc(O)cc23)c1C,115%,103%,103%,105%,113%,108%,97.7%,102%,105%,100%
CC1=C2[C@@H](CC1)[C@]1(C)O[C@@](C3CCNCC3)(C[C@H]1OC(=O)CO)[C@H]2OC(=O)/C=C/c1ccccc1,101%,62.9%,81%,107%,65.4%,87.7%,90.9%,91.5%,85%,83.6%
C=C1C(=O)O[C@H]2[C@H]1CC/C(COC(=O)C(=O)c1c[nH]c3ccc(Cl)cc13)=C\CC[C@@]1(C)O[C@@H]21,-96.2% (active),2.92% (active),-75.7% (active),-74.8% (active),-92.9% (active),-81.3% (active),-10.6% (active),-78.5% (active),-75.9% (active),-83.1% (active)
COc1ccc(CN2C(=O)OC(C)(COC(C)=O)C2=O)cc1 (stereo not given),107%,94.5%,102%,103%,105%,102%,99.7%,96%,100%,105%
Cc1ccc2nc(-c3ccc(C(=O)N/N=C/c4ccc([N+](=O)[O-])cc4)cc3)[nH]c2c1,103%,101%,92.2%,97.3%,104%,101%,111%,97.5%,108%,102%
CCCC(O)Cn1ncc(C(=O)OCC)c1NC(=O)NCc1cccc(C(F)(F)F)c1 (stereo not given),99.8%,46.9%,92%,95.1%,113%,103%,93.8%,94.3%,101%,58.5%
CCOC(=O)/C=C1\S/C(=N\Nc2cc(=O)[nH]c3ccc(Br)cc23)N(c2ccccc2)C1=O,85.2%,13.4%,82%,86.2%,35.2%,85.6%,100%,80.8%,89.9%,89.5%
O=C(Oc1ccc2c(c1)sc1nc(-c3ccccc3)[nH]c(=O)c12)C(F)(F)F,44.2%,15.3%,33.3%,61.4%,43.8%,44%,51.9%,27.9%,49.1%,4.5% (active)
O=c1cc(CP(=O)(O)O)c2cc(O)c(-c3ccccc3)cc2o1,105%,105%,103%,111%,105%,99%,101%,104%,101%,97.6%
CCCOC(=O)Nc1nc2ccc(SCC)cc2s1,94.6%,26.2%,77.9%,82.9%,95.8%,92.8%,80.8%,80.9%,96.4%,46.5%
O=C(O)c1cn(C2CC2)c2cc(N3CCN(C(=O)N4CCOCC4)CC3)c(F)cc2c1=O,115%,114%,88.6%,104%,94.6%,97.9%,106%,102%,98%,102%
O=C(/C=C/c1ccccc1)c1cccc2ccccc12,15.6%,10.6%,68.8%,55.1%,12.4%,42.1%,34.8%,51.2%,40.2%,86.7%
Cc1nc(N/N=C/c2cn(-c3ccccc3)nc2-c2cc3ccccc3oc2=O)sc1N=Nc1ccccc1,105%,34%,89.6%,87.7%,94.6%,94.9%,81.6%,87.7%,94.5%,70.7%
COc1ccc2c(c1)CC[C@@H]1[C@@H]2CC[C@]2(C)c3c(cc(C#N)c4c3sc3ccccc34)C[C@@H]12,121%,88.5%,108%,107%,106%,100%,103%,105%,99.9%,161%
CN(C)CCn1c(=O)c2ccccc2n2nc3ccccc3c12,101%,86.5%,92.4%,90.8%,74.3%,98.6%,75%,87.9%,105%,92.1%
Cc1sc2nc(NCCN)[nH]c(=O)c2c1C,96.7%,103%,82.1%,81.1%,100%,91.4%,98%,88.1%,107%,85.1%
COc1cc(C=Nc2oc(-c3ccccc3)c(-c3ccccc3)c2C#N)cc(CN2CCCC2)c1O,108%,94.4%,117%,95.7%,111%,96.4%,98.5%,95.1%,107%,100%
O=S(Nc1ccccc1)c1ccc(Cl)cc1 (stereo not given),116%,94.6%,108%,103%,99.2%,100%,107%,102%,86.2%,99.2%
Cc1ccccc1N1CCN(C(=S)c2ccccc2)CC1,114%,107%,103%,93.9%,96.6%,105%,69.5%,94.7%,-18% (active),101%
CCN(CC)C(=O)C1=C(C)NC(=O)NC1c1ccc2c(c1)OCO2 (stereo not given),113%,101%,108%,108%,102%,102%,103%,96.2%,103%,104%
C#Cc1cccc(NC(=O)C2CCCCN2C(=O)CCl)c1 (stereo not given),-33.8% [8.25 µM] (active),2.41% [8.25 µM] (active),-86.7% [8.25 µM] (active),-62% [8.25 µM] (active),-87.8% [8.25 µM] (active),-53.2% [8.25 µM] (active),52.4% [8.25 µM],-91.1% [8.25 µM] (active),-0.384% [8.25 µM] (active),-41.9% [8.25 µM] (active)
C[C@@H]1NC(=O)[C@H](Cc2ccccc2)N(Cc2cccnc2)C1=O,108%,89%,101%,97.3%,108%,104%,97%,101%,91.7%,93.8%
COc1ccc(/C=N/Nc2c3ccccc3nc3ccccc23)cc1,90.4%,87.9%,105%,93.9%,103%,96%,90.3%,95.4%,103%,106%
CC[C@@H](C(=O)[C@@H](C)[C@@H](O)[C@H](C)[C@@H]1O[C@@H]([C@@H](CC)C(=O)ONC(=O)c2ccccc2O)CC[C@@H]1C)C1O[C@]2(C=CC(=O)[C@]3(CC[C@@](C)([C@H]4CC[C@](O)(CC)[C@H](C)O4)O3)O2)[C@H](C)C[C@@H]1C (stereo not given in full),40.3%,28.6%,4.34% (active),50.9%,35.2%,54.2%,44.7%,27.5%,38.3%,63.6%
